Bioassay records (PubChem)
Most compounds without a hit are left out; they make up all but 21% or so of the library.
Pf growth 48h = Primary qHTS for delayed death inhibitors of the malarial parasite plastid, 48 hour incubation. P. falciparum luciferase growth in erythrocytes, 48 h. Potency, µM (doses to about 28.7 µM), actives largely listed as inhibitors. 310,000 compounds, 5.9% hits. AID 504832, 2011; active = well fitted inhibition curve with a large enough effect; inconclusive = small, poorly fitted or top-dose-only effect, or another doubt; inactive = no such curve, though single readings can be large or run the other way
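Compounds are pin-transferred into medium, infected erythrocytes (2% hematocrit, 0.1% parasitemia final) are added, and plates sit one parasite generation at 37 C in 5% CO2. Detection reagent is then added and luminescence measured.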
SARS PLP yeast = qHTS of Yeast-based Assay for SARS-CoV PLP; S. cerevisiae expressing SARS-CoV PLpro, growth rescue; Potency, µM (top dose mostly 32.9 µM), hits mostly activators; 330,000 compounds, 0.19% hits; note: nearly all actives have a fitted effect of over 55% in size
CHX counter = Cycloheximide Counterscreen for Small Molecule Inhibitors of Shiga Toxin. cell reporter, cycloheximide protein synthesis inhibition counterscreen. max response, %. 300,000 compounds, 12% hits. AID 2314, 2010; in the data active = max response mostly above about 13%, no sharp cut-off; inactive = mostly below about 14%; note: read at 38.3 µM for the half of the compounds with a filed dose
Shiga toxin inh = A qHTS for Small Molecule Inhibitors of Shiga Toxin; inhibition, % at 38.7 µM; Vero cells, Shiga toxin protein synthesis inhibition reporter; 290,000 compounds, 9.2% hits; in the data active = inhibition mostly above about 28%, no sharp cut-off; inactive = mostly below about 43%
Pf growth 96h = Primary qHTS for delayed death inhibitors of the malarial parasite plastid, 96 hour incubation; P. falciparum luciferase reporter growth, 96 h; Potency, µM (highest dose often 28.7 µM), hits mostly inhibitors; 320,000 compounds, 6.9% hits; AID 504834, 2011; active = well fitted inhibition curve with a large enough effect; inconclusive = small, poorly fitted or top-dose-only effect, or another doubt; inactive = no such curve, though single readings can be large or run the other way
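P. falciparum expressing integrated firefly luciferase grown in erythrocytes (2% hematocrit, 0.05% parasitemia final) with compounds for 96 hours at 37 C, 5% CO2. Growth inhibition read as loss of luminescence after adding luciferase detection reagent.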
NS1 inh = qHTS Assay for Inhibitors of Influenza NS1 Protein Function. Potency, µM (doses to about 46.1 µM). 270,000 compounds, 0.4% hits; note: actives are rising curves; nearly all actives have a fitted effect of over 50% in size
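In this qHTS, NS1 from influenza A is expressed in budding yeast, where it slows growth. Cells are switched from glucose to 2% galactose medium (pH 6.0, -URA), treated with compound, and growth recovery is read at OD600.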
Hits are given with their value; – = inactive; ? = inconclusive; · = no result given; [ ] = remark or other dose. Unless noted, calls come from the whole dose curve.

SMILES	Pf growth 48h	SARS PLP yeast	CHX counter	Shiga toxin inh	Pf growth 96h	NS1 inh
CCOC(=O)c1ccc(NC(=S)NCCc2ccc(OC)c(OC)c2)cc1	?	–	–	–	10µM	–
O=C(Nc1ccccc1N1CCCC1)C1CC(=O)N(Cc2ccccc2)C1 (stereo unspecified)	–	–	·	·	–	·
CCOc1ccc(Nc2ccc(C(=O)O)cc2[N+](=O)[O-])cc1	–[0.00184 µM]	–	–	–	?	–
CCCC[C@@H]1C=C(C(=O)O)[C@H](c2ccc(Cl)cc2)N1S(=O)(=O)c1ccc(C)cc1	·	–	·	·	·	·
CC1CCCCC12NC(=O)N(CC(=O)Nc1sc3c(c1C(N)=O)CCC3)C2=O (stereo unspecified)	·	–	–	–	10.4µM	–
CC(=O)c1cccc(NC(=O)C(C)OC(=O)c2cccc(-n3cnnn3)c2)c1 (stereo unspecified)	–	–	·	·	–	·
O=C(Nc1cc([N+](=O)[O-])ccc1N1CCCC1)c1cccs1	?	–	–	–	13.1µM	–
CCC(=O)Nc1sc2c(c1C#N)CCCCC2	–	–	36	72	·	–
O=c1cc(CN2CCC3(CC2)OCCO3)c2c(ccc3ccccc32)o1	?	–	–	–	·	–
O=C(O)CC(c1ccc(F)cc1F)N1Cc2ccccc2C1=O (stereo unspecified)	?	–	–	–	–	–
CCc1ccc(NC(=O)c2n[nH]c(=O)c3ccccc23)cc1	–	–	36	79	–	–
COc1ccc(OC[C@@H](O)CNC(=O)c2cccc3c2C(=O)c2ccc(Cl)cc2S3(=O)=O)cc1	?	–	·	·	2.08µM	·
COc1ccc(C(CCN)Cc2ccccc2)cc1 (stereo unspecified)	?	–	–	–	–	–
CCOc1ccc(CCNC(=O)COC(=O)COc2ccc(C#N)cc2)cc1OCC	?	–	·	·	?	·
Cn1c(NC(=O)c2cccc(Cn3cc(Cl)cn3)c2)nc2ccccc21	–	–	69	195	·	–
Nc1nc(CSC(=S)N2CCN(c3ccccc3)CC2)nc(Nc2ccc(F)cc2)n1	?	–	–	–	11.7µM	–
NC(=O)c1cc(-c2csc(-c3cccnc3)n2)ccc1O	–	–	–	60.5	–	–
Fc1ccc(NC(=S)Nc2ccc(Cl)cc2Cl)cc1	–	–	22	–	–	–
O=C(Nc1cc2cc([N+](=O)[O-])ccc2oc1=O)c1cccs1	–	–	27.7	52.3	–	·
CCN(CC)S(=O)(=O)c1ccc(N2CCOCC2)c(NC(=O)C(=O)c2c(-c3ccccc3)cc3ccccn23)c1	6.6µM	–	–	–	·	–
COc1ccc(S(=O)(=O)N2CCCC(C(=O)NCc3ccc4c(c3)OCO4)C2)cc1 (stereo unspecified)	2.1µM	–	–	–	–	–
CCCc1nc(Nc2nc3ccccc3o2)nc(C)c1C(=O)OCC	–	–	61	129	·	–
N#CS.N=C=S.N=C=S.[Cu].[NH2-].[NH2-].[NH2-].[NH2-].c1ccc2ncccc2c1	·	·	·	·	·	–
CSc1nc(-c2ccc(Cl)cc2)nn1S(=O)(=O)c1ccccc1	–	–	–	–	–	–
Cc1ccc(NC(=O)c2cccs2)cc1[N+](=O)[O-]	–	–	36	38	?	–
SMILES	Pf growth 48h	SARS PLP yeast	CHX counter	Shiga toxin inh	Pf growth 96h	NS1 inh
CCCNC(=O)c1c(N)n(-c2cc(OC)cc(OC)c2)c2nc3ccccc3nc12	?	–	–	–	10µM	–
COCCn1c(Cc2ccccc2)nnc1SCc1ccc([N+](=O)[O-])cc1	–	?	–	–	–	–
c1ccc(-c2nc3cc(Cc4ccc5oc(-c6ccccn6)nc5c4)ccc3o2)nc1	·	·	·	·	·	–
O=C(O)CCCCCNC(=O)Nc1ccc2c(c1)OCCO2	–	–	–	–	·	–
Cc1c(C(=O)OC(C)C)[nH]c2c1C(=O)CC(C)(C)C2	–	–	11	–	·	–
Cc1ccc(C)c(NC(=S)N2CCCCCC2)c1	–	?	–	–	?	–
COc1ccc(C(=O)NC2CCCCCC2)cc1S(=O)(=O)Nc1ccc(Br)cc1	?	–	18	56	·	–
O=C(Nc1nnc(CCc2ccccc2)s1)c1ccccc1F	–	–	26	–	–	–
O=C(COc1cccc2cccnc12)NNC(=O)Nc1ccccc1	–	–	–	–	–	–
O=C1NC(=O)C(=Cc2ccc(OCC(=O)N3CCOCC3)cc2)C(=O)N1	–	–	–	–	–	–
COC(=O)c1sc(NC(=O)c2c(C)noc2C)nc1C	–	–	–	–	?	–
Cn1ncc(Br)c1C(=O)Nc1ccc(Br)cn1	–	–	–	–	–	–
O=C1CCN(C(=O)CNC(=O)Cc2ccccc2)CC1	?	–	–	–	–	·
Cc1cccc(NC(=O)c2ccc(-n3cncn3)c([N+](=O)[O-])c2)c1	–	–	·	·	–	·
C=CCOC(=O)/C(=C\c1cccc2ccccc12)NC(=O)c1ccccc1	?	–	36	–	–	–
C/C=C(\C)C(=O)OC1CC(C)(C)C[C@H]2C3=CC[C@@H]4[C@@]5(C)CCC(O[C@@H]6O[C@@H](C(=O)O)[C@@H](O)C(O[C@@H]7OC[C@H](O)[C@@H](O)[C@@H]7O[C@@H]7OC(CO)C(O)[C@@H](O)[C@@H]7O)C6O[C@@H]6OC(CO)C(O)C(O)C6O)[C@@](C)(CO)[C@@H]5CC[C@]4(C)[C@]3(C)CC(O)[C@@]12CO (stereo partly specified)	·	–	·	·	·	·
OCCC1CN(C2CCSCC2)CCN1C1CCCC1 (stereo unspecified)	–	–	–	–	–	–
COc1ccc2c(CC(=O)Nc3ccc(OC)c(NS(=O)(=O)c4ccc(F)cc4)c3)coc2c1	?	–	–	–	14.7µM	–
COC(=O)c1cc(NC(=O)CN(c2ccccc2OC)S(=O)(=O)c2ccccc2)ccc1Cl	10.4µM	–	–	–	–	–
Cc1ccc(C(=O)c2cc3ccccc3o2)cc1C	·	–	39	59	–	–
CC(C)OCCCNC(=O)c1ccc(NS(C)(=O)=O)cc1	–	–	–	–	10µM	–
CCOc1ccc(NC(=O)Cn2ncc3ccccc32)cc1	–	–	38	74	–	–
O=C(Nc1nc2ccc(F)cc2s1)c1ccccn1	–	–	–	–	–	–
CSc1ccc(C2=CC(=O)C[C@H](c3ccc(F)cc3)C2)cc1	?	–	·	·	?	·
CCSc1nnc(NC(=O)CSc2nc3c(c(=O)n2CC)SC(C)C3)s1 (stereo unspecified)	?	–	–	–	–	–
SMILES	Pf growth 48h	SARS PLP yeast	CHX counter	Shiga toxin inh	Pf growth 96h	NS1 inh
O=[N+]([O-])c1cc2oc3c(c2c(C=NCc2ccncc2)c1O)CCCC3	10µM	·	–	–	?	–
Cn1nccc1C(=O)N1CCCC(C(=O)c2ccc(C(F)(F)F)cc2)C1 (stereo unspecified)	–	–	–	–	14.7µM	–
CCCCCCCCC/C(=N\O)c1ccccn1	?	–	24	83	?	–
CC1Sc2ccc(S(=O)(=O)CCC(=O)N3CCCC3)cc2NC1=O (stereo unspecified)	–	?	–	–	?	–
Cn1cccc1C(=O)NC(=O)COC(=O)CNC(=O)c1ccc(Cl)cc1Cl	–	–	–	–	–	·
CC(=O)Nc1ccc(SCC(=O)c2cc(C)n(Cc3cccs3)c2C)cc1	–	–	77	101	–	?
